Measured values taken from PubChem BioAssay AID720517 (National Center for Advancing Translational Sciences (NCATS), 2013).
Inconclusive results are not listed. Values without a mark were called inactive. The call rests on the fitted dose curve; in most records, active means well fitted activation curve with a large enough effect; inconclusive means small, poorly fitted or top-dose-only effect; inactive means flat fitted curve, though single readings scatter.

Assay: qHTS for Inhibitors of Cell Surface uPA Generation: FP59 Counterscreen for Cherry-picked Compounds; further: 0% is about no effect
Conditions: FP59 anthrax toxin cytotoxicity counterscreen, cells; series mostly up to 115 µM; activity (protection from FP59): at the top concentration

Row | Compound | activity (protection from FP59)
1 | CC1(C)CC2(CC(c3ccccc3)Oc3cc(O)ccc32)NC(=S)N1 (centres undefined) | -0.346%
2 | CCOC(=O)C1(CCOc2ccccc2)CCN(Cc2ccc(O)c(OC)c2)CC1 | -1.37%
3 | O=C(c1cccc(F)c1)N1CCN(Cc2cccc(Br)c2)CC1 | -0.552%
4 | O=C(NNC(=O)c1ncc(Cl)c(Cl)c1Cl)c1ccc(F)cc1 | 0.837%
5 | Cc1ccc2c(c1)N(CC(=O)NCCCc1ccccc1)C(=O)c1cccnc1O2 | -1.38%
6 | C/C(=N\NC(=O)c1cccc([N+](=O)[O-])c1)c1cccnc1 | -1.46%
7 | CCCn1c(N)c(C(=O)CSc2nnc(C3CC3)n2Cc2ccccc2)c(=O)[nH]c1=O | -1.31%
8 | COc1ncnc(NS(=O)(=O)c2ccc(N)cc2)c1OC | -1.32%
9 | CC1(c2cccc([N+](=O)[O-])c2)CC(C)(C)N(C(=O)c2ccccc2)c2ccccc21 (centres undefined) | 3.03%
10 | COc1ccc2c(c1)c1nnc(SCC(=O)Nc3ccccc3F)nc1n2C | -0.912%
11 | COc1ccc(NC(=O)c2nn(C)c3c2CS(=O)(=O)c2ccccc2-3)cc1 | -1.36%
12 | COc1ccc(C(=O)NC(C)c2cnn(-c3ccccn3)c2C)o1 (centres undefined) | -1.07%
13 | COc1ccc(N(C(C)C(=O)NN=C2CCCC2)S(C)(=O)=O)cc1 (centres undefined) | -1.4%
14 | COc1ccccc1NS(=O)(=O)c1cc(NC(=O)CCc2nc3ccccc3c(=O)[nH]2)ccc1C | -1.09%
15 | COc1ccc(CC(=O)NNS(=O)(=O)c2ccccc2[N+](=O)[O-])cc1OC | -1.49%
16 | CC(C)NCC1CCc2cc(CO)c([N+](=O)[O-])cc2N1 (centres undefined) | -1.37%
17 | Cc1oc(-c2ccccc2F)nc1CS(=O)(=O)CC(=O)NC1CCCC(C)C1C (centres undefined) | 3.16%
18 | CCc1ccc(NCc2nc(-c3ccccc3)no2)cc1 | 0.485%
19 | C=CCOC(=O)C1=C[C@H](c2ccc(C(F)(F)F)cc2)[C@@H](CCCO)[C@H](OCC)O1 | 1.86%
20 | O=C(C1=C[C@H](c2ccccc2)C[C@H](OCCCCO)O1)N1CCN(Cc2ccc3c(c2)OCO3)CC1 | -0.646%

Row | Compound | activity (protection from FP59)
21 | COc1ccc(C2=NOC(CNC(N)=S)C2)cc1 (centres undefined) | -1.38%
22 | CCOCCCn1c(SCC(=O)Nc2cc(OC)ccc2OC)nc2ccccc2c1=O | 9.94%
23 | C[C@@H](C(=O)Nc1ccc2ccccc2c1)[C@@H]1C[C@@]1(C)[C@@H](NC(=O)c1cccnc1)c1ccccc1 | 8.6%
24 | Oc1ccc(/C=N/Nc2cccc(Cl)n2)c(O)c1 | -1.59%
25 | CC(=O)Nc1c2c(nn1-c1cccc(C)c1)CSC2 | -1.26%
26 | CCOc1ccccc1N(CC(=O)Nc1ccc(OC)cc1)S(=O)(=O)c1ccccc1 | 7.21%
27 | CC1CCCCN1C(=O)CSc1nc2ncccc2[nH]1 (centres undefined) | -0.554%
28 | COc1ccc(-n2nc(C(=O)Nc3cc(OC)c(OC)c(OC)c3)c3ccccc3c2=O)c(OC)c1 | -0.854%
29 | COc1ccc(OC)c(NC(=O)C2CCCN2C(=O)C2CCC(C)CC2)c1 (centres undefined) | -1.26%
30 | C=CC1=C(C(=O)O)N2C(=O)[C@@H](NC(=O)/C(=N\O)c3csc(N)n3)[C@H]2SC1 (stereo in doubt) | -1.16%
31 | CCCN1CCN(CC(=O)Nc2nncs2)CC1 | -1.28%
32 | Cc1ccc(S(=O)(=O)N2CCOCC2)cc1C(=O)OC1CCOC1=O (centres undefined) | -1.41%
33 | CN(CCO)c1ccc(C(C(=O)c2ccccc2)c2ccc(N(C)CCO)cc2)cc1 | 0.252%
34 | COC(=O)[C@]1(Cc2ccccc2)N[C@H](CN(C)C(=O)c2ccccc2)[C@@H]2C(=O)N(Cc3ccccc3)C(=O)[C@@H]21 | 1.81%
35 | COc1ccc(C(=O)NCCCN2CCOCC2)cc1 | -1.15%
36 | COc1ccc(C2=C/C(=C\c3ccccc3OC(C)=O)C(=O)O2)cc1 | 3.33%
37 | CCOc1ccc(C(=O)NCC(=O)N2CCN(C/C=C/c3ccccc3)CC2)cc1OCC | -1.41%
38 | CCN1CCN(C(c2ccccc2)c2nnnn2Cc2ccc3c(c2)OCO3)CC1 (centres undefined) | -1.55%
39 | Cc1nn(-c2ccc(F)cc2)c(C)c1NS(=O)(=O)c1ccc(Cl)cc1 | -0.621%
